A short description of test [1]: qHTS assay for small molecule agonists of the p53 signaling pathway (AID 651631; calls by dose curve; also: nearly all actives have a fitted effect of over 15% in size). A digest of the protocol:
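Agonist mode screen using a stably integrated beta-lactamase gene under p53 response elements in HCT-116 cells. Compound exposure lasts 16 h at 37 °C; fluorescence intensity is measured following 2 h FRET substrate loading.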

Test [2] is described as follows: qHTS assay for small molecules that induce genotoxicity in human embryonic kidney cells expressing luciferase-tagged ATAD5 (AID 651632). Also: nearly all actives have a fitted effect of over 15% in size. In outline: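 Quantitative HTS in HEK293T expressing luciferase-tagged ATAD5, whose levels rise upon DNA damage. Exposure ran 16 hr at 37C and 5% CO2, with luminescence read 30 min after Amplite addition at room temperature.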
A short description of test [3]: qHTS assay for small molecule agonists of the p53 signaling pathway - cell viability (AID 651633; calls by dose curve; also: nearly all actives have a fitted effect of over 30% in size; also: potency is read from the fitted curve at half-maximal effect). In outline: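 Viability counter-read: CellTiter-Glo luminescence (30 min, room temperature) in the same p53RE-bla plates. These plates had been exposed to compounds for 16 h at 37 C.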
For orientation: qHTS replaces the single test concentration by a dilution series.

Test [4] is described as follows: qHTS assay for small molecules that induce genotoxicity in human embryonic kidney cells expressing luciferase-tagged ATAD5 - cell viability (AID 651634; calls by dose curve; also: nearly all actives have a fitted effect of over 25% in size; also: potency is read from the fitted curve at half-maximal effect). A digest of the protocol:
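After 15.5 hr incubation with compound at 37C, 5% CO2, HEK293T ATAD5-luciferase cells received CellTiter-Fluor reagent; fluorescence intensity was quantified following 30 min at 37C.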

The nature of test [5]: qHTS assay to test for compound auto fluorescence at 590 nm (red) in HepG2 cells (AID 720674). Also: potency is read from the fitted curve at half-maximal effect. In outline:
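We screened compounds on adherent HepG2 cells, incubating them for an hour at 37 C in 5% CO2 before reading emission at 590 nm under 540 nm excitation; values reflect equivalence to Rose Bengal sodium fluorescence.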

A short description of test [6]: qHTS assay to test for compound auto fluorescence at 535 nm (green) in HepG2 cells (AID 720675). Also: potency is read from the fitted curve at half-maximal effect.
A short description of test [7]: qHTS assay to test for compound auto fluorescence at 460 nm (blue) in HEK293 cells (AID 720678). A digest of the protocol:
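Measured: blue fluorescence (Ex 405/Em 460 nm) of compound-treated HEK293 cells, incubated overnight at 37C with 5% CO2 and scaled to triamterene equivalents.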

Test [8] is described as follows: qHTS assay to test for compound auto fluorescence at 590 nm (red) in HEK293 cells (AID 720679). Also: potency is read from the fitted curve at half-maximal effect. In outline:
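Using HEK293 cells at 2,000 per well, the screen added 23 nL of each compound after cell attachment and incubated overnight (37C, 5% CO2). The plate reader then captured red-label fluorescence, Ex/Em 540/590nm.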

Test [9] in a line: qHTS assay for small molecule disruptors of the mitochondrial membrane potential - cell viability (AID 720634; calls by dose curve;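 also: human HepG2 liver cancer cells; series mostly up to about 83 µM; nearly all actives have a fitted effect of over 20% in size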). In outline: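 ATP-based luminescent viability readout (CellTiter-Glo, 30 min, room temperature) in HepG2 cells multiplexed with the m-MPI membrane potential dye; compound exposure lasted 1 hr at 37 C.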
Test [10] can be described thus: qHTS assay for small molecule disruptors of the mitochondrial membrane potential (AID 720635). Also: potency is read from the fitted curve at half-maximal effect. A digest of the protocol: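 Mitochondrial membrane potential tracked with Mito-MPS dye, red aggregates (ex 540/em 590 nm) against green monomers (ex 490/em 535 nm). Compound treatment 1 hr at 37C, dye 30 min in HepG2.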

Structures are written as SMILES. Several values for one entry are separate records, joined by “and”; a condition that tells them apart may be missing. Equal entries are not always repeated. Records with an inconclusive call do not appear. Activity calls are given as the source filed them. Unless noted, calls follow the shape of the dose curve; as a rule, active = well fitted curve in the direction sought with a large enough effect in the repeat runs; inconclusive = weak or mixed curves; inactive = no such curve, though single readings can be large; an effect the other way counts as inactive or inconclusive.
Tags tell the direction and shape of the fitted curve or compound fluorescence and quenching.

Turning to `OC[C@H]1O[C@H](O[C@]2(CCl)O[C@H](CCl)[C@@H](O)[C@@H]2O)[C@H](O)[C@@H](O)[C@H]1Cl`, the Potency entry in [1], in test [2], in test [3], in [4], in test [5] and in test [6] was “inactive” in each case. The Potency result in test [7] and in [8] was “inactive” throughout.
`CCOC(N)=O`: the Potency entry in [1], in [2], in test [3], in test [4], in [5] and in test [6] was “inactive” throughout. The Potency result in [7] and in test [8] was “inactive” in each case.
Take `COc1ccc(C(Cl)=C(c2ccc(OC)cc2)c2ccc(OC)cc2)cc1`: the Potency result in test [1], in test [2], in test [3], in [4], in test [5] and in test [6] was “inactive” in each case. For the same compound, the Potency entry in [7] and in [8] was “inactive” throughout.
Regarding `NS(=O)(=O)O`, the Potency entry in [1], in test [2], in test [3], in test [4], in [5] and in test [6] was “inactive” in each case. For the same compound, the Potency entry in test [7] and in test [8] was “inactive” throughout.
Consider `Cc1c(C(=O)O)c(O)cc2c1C(=O)c1c(O)c([C@@H]3O[C@H](CO)[C@@H](O)[C@H](O)[C@H]3O)c(O)c(O)c1C2=O`, for which the Potency entry in [1], in test [2], in [3], in test [5], in test [6] and in test [7] was “inactive” throughout. Also, the Potency result in test [8] was “inactive”. The Potency in [4] is 11.9 µM (active) and 37.6 µM (active) and 54.5 µM (active).
`CCCCCCCC(=O)OCC(COC(=O)CCCCCCC)OC(=O)CCCCCCC`: the Potency result in test [1], in [2], in test [3], in test [4], in test [9] and in test [10] was “inactive” in each case. The Potency result in test [5], in [6], in test [7] and in test [8] was “inactive” each time.
Turning to `O=C1c2c(O)cccc2Cc2cccc(O)c21`, the Potency entry in [1], in test [2], in [3], in [4], in [9] and in [5] was “inactive” in each case. Besides, the Potency result in [6], in test [7] and in [8] was “inactive” in each case.
As to `CC12CCC(CC1)C(C)(C)O2`, the Potency result in test [1], in [2], in [3], in test [4], in test [5] and in test [6] was “inactive” in each case. Besides, the Potency entry in test [7] and in test [8] was “inactive” in each case.
For `CC(=O)C(=O)O`, the Potency result in [1], in [2], in test [3], in [4], in test [5] and in [6] was “inactive” each time. The Potency entry in [7] and in [8] was “inactive” each time.
Consider `Nc1c(N=Nc2ccc(-c3ccc(N=Nc4cc(S(=O)(=O)O)c5ccccc5c4N)cc3)cc2)cc(S(=O)(=O)O)c2ccccc12`, for which the Potency result in test [2], in test [3], in test [9], in [5], in [6] and in [7] was “inactive” in each case. Moreover, the Potency result in test [8] is “inactive”. Moreover, in test [4], the Potency is 13.3 µM (active) and 27.3 µM (active).
Turning to `CNNCc1ccc(C(=O)NC(C)C)cc1`, the Potency entry in [1], in [3], in test [4], in test [5], in test [6] and in test [7] was “inactive” throughout. Besides, the Potency entry in [8] was “inactive”.
On to `CC1(C)S[C@@H]2[C@H](NC(=O)[C@H](N)c3ccccc3)C(=O)N2[C@H]1C(=O)O`, for which the Potency entry in [1], in [2], in test [3], in test [4], in [5] and in test [6] was “inactive” throughout. In addition, the Potency entry in [7] and in [8] was “inactive” each time.
Turning to `C[C@](N)(Cc1ccc(O)c(O)c1)C(=O)O`, the Potency result in test [1], in test [2], in test [3], in test [4], in test [5] and in [6] was “inactive” each time. In addition, the Potency result in test [7] and in [8] was “inactive” each time.
As to `O=C1OC2(c3ccccc31)c1cc(Br)c(O)c(Br)c1Oc1c2cc(Br)c(O)c1Br`, the Potency entry in test [2], in test [3], in test [9] and in test [7] was “inactive” throughout. Also, the Potency in test [4] is 21.1 µM (active) and 1.56 µM (active) and 19.9 µM (active); in test [5] it was 3.16 µM (active) and 2.51 µM (active); in test [6], 12.6 µM (active) and 4.47 µM (active) and 17.8 µM (active); in test [8] it was 5.01 µM [fluorescent] (active) and 4.47 µM [fluorescent] (active) and 3.55 µM [fluorescent] (active).
On to `CCCCCCCCCCCC[N+](C)(C)Cc1ccccc1`, for which the Potency entry in [2], in [9], in test [5], in [6], in test [7] and in [8] was “inactive” each time. Besides, the Potency in test [3] is 18.8 µM (active) and 47.6 µM (active) and 29.7 µM (active); in test [4], 26.8 µM (active) and 74.5 µM (active); in [10], 8.41 µM (active) and 19 µM (active) and 21 µM (active).
As for `Cc1cn([C@H]2C=C[C@@H](CO)O2)c(=O)[nH]c1=O`, the Potency result in test [2], in [3], in test [4], in test [9], in test [10] and in test [5] was “inactive” throughout. In addition, the Potency result in test [6], in test [7] and in test [8] was “inactive” in each case.
With `CS(=O)(=O)OCCCCOS(C)(=O)=O`, the Potency entry in test [1], in test [2], in test [3], in test [4], in [5] and in [6] was “inactive” each time. For the same compound, the Potency entry in [7] and in [8] was “inactive” each time.
With `Nc1ccc(S(N)(=O)=O)cc1`, the Potency result in [1], in test [3], in test [4], in [9], in [10] and in test [5] was “inactive” in each case. Further, the Potency result in [6], in test [7] and in test [8] was “inactive” throughout.
As for `Nc1c2c(nc3ccccc13)CCCC2`, the Potency result in test [2], in test [3], in test [4], in test [9], in [10] and in [5] was “inactive” throughout. The Potency entry in test [6], in [7] and in test [8] was “inactive” throughout.
Consider `O=C1O[C@H]([C@@H](O)CO)C(O)=C1O`, for which the Potency result in test [1], in [2], in [4], in [9], in test [10] and in test [5] was “inactive” in each case. Also, the Potency entry in [6], in test [7] and in test [8] was “inactive” each time.

The values are drawn from PubChem BioAssay (Tox21).
